Screening data (PubChem)
LGR2 inh = Drosophila LGR2 receptor signaling inhibition; HEK293 LGR2, CRE-luciferase, bursicon-stimulated, 4 h; inhibition, % at 9.99 µM; 0.35% of 380,000 active; AID 720647;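 active = drop in luminescence signal, shown as inhibition above about 50% in the replicate tests, limit read from the data, passing the limit was not always enough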;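 also: agonist challenge used bursicon conditioned medium at about half maximal strength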
HSP90 inh = HSP90 refolding inhibition in rabbit reticulocyte lysate; luciferase refolding luminescence, 3 h; inhibition, % at 5.6 µM; 0.91% of 290,000 active; AID 1789;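 active = inhibition above the screen-wide mean plus 3 SD, computed separately per campaign, cut at about 16% in these data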;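 also: 0% = DMSO wells and 100% = 60 µM geldanamycin wells; inhibitors lower the luminescence because luciferase stays unfolded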
TROY NFkB inh = blocks TROY-dependent signaling in reporter cells; Q293 LMP1-TROYcd NF-kB luciferase reporter, 4 h; inhibition, % at 10 µM; 0.98% of 360,000 active;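 active = compounds whose plate-normalised and pattern-corrected inhibition of the luciferase reporter signal at the single screening dose is 50% or more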
TWEAK-Fn14 inh = TWEAK-Fn14 signaling inhibition. TWEAK-stimulated Fn14 reporter cells, luciferase luminescence, 8 h. inhibition, % at 10 µM. 2% of 360,000 active. AID 1159606; in the data active = inhibition above about 50%
* = called active by the depositor; ? = inconclusive; nt = not tested or not shown. Most compounds without a hit are left out; they make up all but 2.2% or so of the library.

SMILES	LGR2 inh	HSP90 inh	TROY NFkB inh	TWEAK-Fn14 inh
C[C@H](CO)N1C[C@H](C)[C@@H](CN(C)Cc2ccc(-c3ccccc3)cc2)Oc2c(NC(=O)c3ccc(-c4nccs4)cc3)cccc2C1=O	2.6	nt	nt	nt
Cn1c(CC(=O)Nc2ccccc2F)nnc1SCC(=O)NC1=NCCS1	11.5	-2.6	4.8	53.1*
COc1ccc(C(=O)Oc2cccc(Nc3ncnc4ccccc34)c2)cc1OC	6.0	4.4	53.6*	82.3*
C=CCc1c(C)nc2cc(-c3ccc(C)cc3)[nH]n2c1=O	?	10.0	36.9	63.0*
O=c1cc(/C=C/c2ccccc2)oc2c1ccc1ccccc12	7.7	6.5	20.2	64.0*
O=C(Nc1ccc2c(c1)OCO2)N[C@H]1CC[C@H](CCNC(=O)C2CCOCC2)O[C@@H]1CO	8.7	nt	nt	nt
O=C(O)c1ccc(N=c2oc3cc(O)ccc3cc2C(=O)NCc2ccccc2)cc1	-18.7	2.1	0.5	-3.1
O=C(CSc1ccc(-c2ccc(Cl)cc2)nn1)Nc1ccc2c(c1)OCCO2	6.4	-2.6	62.1*	28.5
CCCC(=O)Nc1ccc2c(c1)C(=O)N(C)[C@H]1CC[C@H](CC(=O)NCCOC)O[C@@H]1CO2	7.9	nt	nt	nt
COc1ccc(CN2CC3(CN(C(C)=O)C3)c3c([nH]c4cc(OC)ccc34)[C@@H]2CO)cc1	-14.8	nt	nt	nt
Cc1nc2ccccc2c2oc(C(=O)NCC3COc4ccccc4O3)cc12 (stereo not drawn)	-23.8	-2.4	73.2*	92.6*
COc1cccc(NC(=O)C[C@@H]2CC[C@@H]3[C@@H](COc4ccc(NC(=O)C5CCCC5)cc4C(=O)N3C)O2)c1	-0.1	nt	nt	nt
O=C(CCCN1C(=O)/C(=C/c2ccccc2Cl)SC1=S)NNC(=O)c1ccccc1Cl	-2.3	-2.4	34.0	77.7*
COc1cccc(CN2CC3(CCN(C(C)=O)CC3)c3c(n(C)c4cc(OC)ccc34)[C@H]2CO)c1	-13.2	nt	nt	nt
O=C(Nc1cccc(-c2ccc(N3CCCCC3)nn2)c1)C(F)(F)F	82.5*	7.0	71.5*	97.1*
O=C(Cc1ccccc1F)Nc1nc(-c2ccc(F)cc2)cs1	-52.5	0.9	57.6*	51.6*
Cn1c(/C=C/c2ccc(Cl)cc2Cl)c([N+](=O)[O-])c(=O)n(C)c1=O	56.0*	7.9	8.8	73.3*
O=C(Cn1ncc(Cl)c(Cl)c1=O)NCC1CCCCC1	nt	0.1	-0.5	96.6*
CCS(=O)(=O)c1ncc(Cl)c(C(=O)Nc2ccc(S(=O)(=O)N3CCC(C)CC3)cc2)n1	20.9	3.1	85.0*	95.4*
Cc1ccc(S(=O)(=O)N(C)C[C@@H]2Oc3c(NC(=O)Nc4ccc5c(c4)OCO5)cccc3C(=O)N([C@H](C)CO)C[C@@H]2C)cc1	11.2	nt	nt	nt
CC(C)(C)OC(=O)N1CCC(C(=O)Nc2ccc(C(=O)NCCc3ccccc3)cc2)CC1	-12.5	nt	3.6	53.9*
CC(C)CC(NC(=O)c1ccco1)C(=O)Nc1ccc2c(c1)OCCO2 (stereo not drawn)	2.1	4.6	43.0	76.1*
CO[C@@H]1CN(C)C(=O)c2ccc(NS(C)(=O)=O)cc2OC[C@@H](C)N(S(C)(=O)=O)C[C@H]1C	8.1	nt	nt	nt
CN1C2=CC=CC=CC2=[N+](C)C12C([N+](=O)[O-])=CC(=[N+]([O-])[O-])C=C2[N+](=O)[O-] (stereo not drawn)	11.2	-2.6	-20.4	60.8*
O=C(Nc1cccc2ccccc12)NC1CCCCC1	-6.3	-4.4	-2.5	-11.3
SMILES	LGR2 inh	HSP90 inh	TROY NFkB inh	TWEAK-Fn14 inh
COc1ccc2[nH]c(=O)c(CN(CCO)S(=O)(=O)c3ccc(C)cc3)cc2c1	-4.5	-0.2	-7.4	7.2
Cc1cccc(-n2c(SCC(N)=O)nc3c(c2=O)C2(CCCC2)Cc2ccccc2-3)c1	14.3	7.0	50.5*	33.4
O=C(C[C@H]1CC[C@H]2[C@@H](COC[C@@H](O)CN2S(=O)(=O)c2ccc(Cl)cc2)O1)NCc1ccc(Cl)c(Cl)c1	6.6	nt	nt	nt
COc1ccc(S(=O)(=O)N(C)C[C@H]2Oc3ccc(NC(=O)C4CCCCC4)cc3C(=O)N([C@@H](C)CO)C[C@@H]2C)cc1	-5.9	nt	nt	nt
CCC(=O)Nc1c(S(=O)(=O)c2ccccc2)c2nc3ccccc3nc2n1C(C)c1ccccc1 (stereo not drawn)	0.7	-2.3	72.6*	50.4*
Cc1cc(NC(=O)Cn2cc([N+](=O)[O-])cn2)no1	1.3	-0.2	88.2*	-4.0
CCCNC(=O)c1nnsc1S(=O)c1ccc(Cl)cc1 (stereo not drawn)	102.8*	3.1	59.0*	71.7*
COc1ccc2c(C#CCCO)c(-c3ccc(S(C)(=O)=O)cc3)sc2c1	0.2	nt	-43.5	-27.2
COc1ccc(-c2csc3ncnc(NCCO)c23)cc1	28.4	-1.2	45.1	72.5*
Cc1nc([N+](=O)[O-])c(Sc2nc3ccccc3[nH]2)n1Cc1ccccc1	10.8	6.5	7.2	57.4*
Cc1cccc(NC(=S)N/N=C/c2ccc([N+](=O)[O-])s2)c1	nt	-5.5	-21.7	-12.1
O=C1CN(C(=O)Cn2ncc(Cl)c(Cl)c2=O)c2ccccc2N1	105.1*	2.0	70.2*	94.3*
O=C(NN=C1CCCC1)c1n[nH]c2c1CCC2	-16.3	-0.2	-12.9	-5.4
C[C@@H]1CCCCO[C@@H](CN(C)CC2CCCCC2)[C@@H](C)CN([C@H](C)CO)C(=O)c2cc(NC(=O)Nc3cccc4ccccc34)ccc2O1	10.6	nt	nt	nt
COc1ccc(N=Nc2ccc(O)c3ncccc23)cc1	-12.8	0.3	-9.0	-47.6
O=C(C[C@@H]1C=C[C@@H](NS(=O)(=O)c2cccc(F)c2)[C@H](CO)O1)N1CCCCC1	7.1	nt	nt	nt
CO[C@H]1CN(C)C(=O)c2cc(NC(=O)Nc3cccc(F)c3)ccc2OC[C@H](C)N(C(=O)C2CC2)C[C@@H]1C	-11.7	nt	nt	nt
Cc1cc(Cl)c(S(=O)(=O)Nc2ccc3c(c2)OCCO3)cc1OCC(=O)NC1CCCCC1	nt	2.1	58.7*	56.4*
O=C1C(=Cc2cccc(Cl)c2)CCc2ccccc21	-28.7	nt	-19.3	21.6
CN(CC(=O)Nc1ccc(N2CCOCC2)cc1)Cc1c(O)ccc2ccccc12	38.7	-5.6	50.1*	34.2
Cc1ccc(S(=O)(=O)N2CCCC2C(=O)NC2CCCCC2)cc1 (stereo not drawn)	nt	-1.9	3.2	-6.6
CCOC(=O)N1CCC(NC(=O)CCC(=O)N2CCOc3ccccc32)CC1	nt	-1.7	nt	64.3*
Cc1ccc(Cc2c(-c3ccco3)nc3c4ccccc4ccn23)cc1	11.0	nt	47.5	81.0*
C[C@H](CO)N1C[C@H](C)[C@@H](CN(C)S(=O)(=O)c2ccccc2)Oc2ccc(N(C)C)cc2C1=O	-20.1	nt	nt	nt
COC(=O)c1cn(NC(=O)c2cc([N+](=O)[O-])ccc2F)c(=O)c2ccccc12	17.4	-2.0	9.4	67.6*
SMILES	LGR2 inh	HSP90 inh	TROY NFkB inh	TWEAK-Fn14 inh
COc1ccc(NC(=O)N(C)C[C@@H]2Oc3ccc(NC(=O)C4CCCCC4)cc3CC(=O)N([C@@H](C)CO)C[C@H]2C)cc1	-17.6	nt	nt	nt
CC1(C)CC(=O)c2cc(C(=O)NCc3ccco3)c(=O)n(-c3ccccc3)c2C1	nt	-1.9	nt	82.6*
CCOc1ccccc1/C=N/n1nnnc1N	-11.5	2.6	-10.4	73.6*
CC(=O)Nc1cccc(-c2ccnc3c2CC(C(=O)Nc2cccc(Oc4ccccc4)c2)O3)c1 (stereo not drawn)	19.5	nt	40.9	57.1*
COCCNC(=O)C[C@H]1CC[C@H]2[C@@H](COC[C@@H](O)CN2Cc2cccc(-c3ccncc3)c2)O1	11.6	nt	nt	nt
CN(C)CC(=O)Nc1ccc2c(c1)[C@H]1C[C@H](CC(=O)NCc3cccc(F)c3)O[C@H](CO)[C@H]1O2	9.6	nt	nt	nt
O=C(NCCc1ccc(F)cc1)c1coc(=O)c(Br)c1	-8.2	8.3	-7.2	90.5*
CCC1=C(CC2NCCc3ccccc32)CC2c3cc(OC)c(OC)cc3CCN2C1 (stereo not drawn)	70.5*	nt	35.6	41.2
O=C(Nc1nnc(-c2cccs2)o1)c1cccc(C(F)(F)F)c1	17.0	2.8	8.7	101.2*
CC(=O)c1c(C)oc2ccc(NS(=O)(=O)c3ccc(O)c(C(=O)O)c3)cc12	nt	-2.9	-7.9	0.3
CCCNC(=O)Nc1ccc2c(c1)C(=O)N(C)[C@H]1CC[C@H](CC(=O)Nc3ccccc3C)O[C@@H]1CO2	1.8	nt	nt	nt
